These results are taken from article PMC7862700, “An all-to-all approach to the identification of sequence-specific readers for epigenetic DNA modifications on cytosine”.

Holding throughout (assay): DAPPL (digital affinity profiling via proximity ligation, sequencing); 10 mM Tris-HCl pH 7.5, 50 mM NaCl, 1 mM DTT, 4% glycerol, room temperature, 30 min; GST-TFs on glutathione beads, 16-mer random dsDNA library, 0.1% formaldehyde crosslink after washing; high values mean tight binding
Holding throughout (settings): protein: recombinant; tags: N-terminal GST; dsDNA, one strand shown

One assay addresses T1, FLI1 (Homo sapiens, UniProt Q01543 1-452).
T1 sequence: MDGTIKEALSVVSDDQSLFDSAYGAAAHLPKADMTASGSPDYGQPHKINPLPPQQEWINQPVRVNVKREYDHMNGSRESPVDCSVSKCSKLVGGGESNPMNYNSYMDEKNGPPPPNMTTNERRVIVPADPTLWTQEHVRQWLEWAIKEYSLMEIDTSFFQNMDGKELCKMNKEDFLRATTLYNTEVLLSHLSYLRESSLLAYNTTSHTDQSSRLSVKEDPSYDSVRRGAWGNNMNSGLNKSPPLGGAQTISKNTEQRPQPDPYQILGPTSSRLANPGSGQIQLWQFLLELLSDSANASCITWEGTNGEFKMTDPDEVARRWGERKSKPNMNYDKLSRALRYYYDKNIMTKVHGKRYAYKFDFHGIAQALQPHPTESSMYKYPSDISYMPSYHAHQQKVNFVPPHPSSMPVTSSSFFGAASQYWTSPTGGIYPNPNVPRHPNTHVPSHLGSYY
The essentials:
(§1)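 Binding signal is given per hexamer as its read frequency for a factor divided by its frequency in the tag-only sample. GST-fused human transcription factors were expressed in yeast, captured on glutathione beads, barcoded with DNA and pooled with that sample, then incubated with 200 nmole of a 16-mer random double-stranded DNA library in Tris/NaCl/DTT/glycerol buffer for 30 min at room temperature. The pools were then washed, crosslinked, proximity-ligated, amplified by PCR and sequenced on an Illumina NextSeq500.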

In a further assay the target is T2, ELK1 (Homo sapiens, UniProt P19419 1-428).
T2 sequence: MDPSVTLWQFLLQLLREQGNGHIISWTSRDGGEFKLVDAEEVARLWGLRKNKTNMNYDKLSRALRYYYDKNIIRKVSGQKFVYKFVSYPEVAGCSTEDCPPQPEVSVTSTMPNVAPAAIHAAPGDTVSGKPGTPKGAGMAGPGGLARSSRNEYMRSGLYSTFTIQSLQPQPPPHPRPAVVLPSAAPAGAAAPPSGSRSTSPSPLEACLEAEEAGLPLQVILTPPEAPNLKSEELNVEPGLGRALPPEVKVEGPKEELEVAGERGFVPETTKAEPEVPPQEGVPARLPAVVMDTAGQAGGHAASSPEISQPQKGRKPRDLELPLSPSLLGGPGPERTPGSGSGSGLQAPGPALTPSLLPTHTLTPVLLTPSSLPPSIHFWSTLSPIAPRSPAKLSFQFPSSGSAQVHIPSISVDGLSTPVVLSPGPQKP
The essentials: as §1

A further assay has as its target T3, GABPA (Homo sapiens, UniProt Q06546 1-454).
T3 sequence: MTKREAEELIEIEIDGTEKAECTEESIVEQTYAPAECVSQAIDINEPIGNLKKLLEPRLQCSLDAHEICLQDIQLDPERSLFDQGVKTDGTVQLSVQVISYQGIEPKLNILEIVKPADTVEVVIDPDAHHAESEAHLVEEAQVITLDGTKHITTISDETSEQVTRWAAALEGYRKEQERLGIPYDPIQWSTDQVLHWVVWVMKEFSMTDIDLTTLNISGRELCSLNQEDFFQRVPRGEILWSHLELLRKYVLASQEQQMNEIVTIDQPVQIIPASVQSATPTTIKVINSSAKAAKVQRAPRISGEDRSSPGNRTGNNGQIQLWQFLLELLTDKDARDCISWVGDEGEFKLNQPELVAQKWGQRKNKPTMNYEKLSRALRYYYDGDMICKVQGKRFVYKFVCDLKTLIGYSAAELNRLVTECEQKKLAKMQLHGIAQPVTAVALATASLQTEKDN
The procedure, abridged:
as §1

In another assay the target is T4, ERG (Homo sapiens, UniProt P11308 1-479).
T4 sequence: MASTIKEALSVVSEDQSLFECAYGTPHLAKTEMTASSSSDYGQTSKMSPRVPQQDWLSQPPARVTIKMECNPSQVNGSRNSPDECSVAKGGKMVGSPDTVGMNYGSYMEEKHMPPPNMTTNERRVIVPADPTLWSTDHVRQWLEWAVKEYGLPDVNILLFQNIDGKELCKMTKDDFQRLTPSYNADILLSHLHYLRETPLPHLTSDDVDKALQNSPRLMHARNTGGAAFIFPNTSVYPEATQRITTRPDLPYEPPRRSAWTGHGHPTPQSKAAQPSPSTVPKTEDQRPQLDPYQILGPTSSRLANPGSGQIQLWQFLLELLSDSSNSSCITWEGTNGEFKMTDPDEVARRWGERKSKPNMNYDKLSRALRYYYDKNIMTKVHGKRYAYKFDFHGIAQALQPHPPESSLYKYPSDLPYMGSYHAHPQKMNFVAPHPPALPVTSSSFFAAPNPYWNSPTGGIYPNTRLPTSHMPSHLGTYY
The procedure, abridged:
as §1

The target in a further assay is ELF1 (Homo sapiens, UniProt P32519 1-619). The procedure, abridged: as §1
Another assay addresses T5, EHF (Homo sapiens, UniProt Q9NZC4 1-300).
T5 sequence: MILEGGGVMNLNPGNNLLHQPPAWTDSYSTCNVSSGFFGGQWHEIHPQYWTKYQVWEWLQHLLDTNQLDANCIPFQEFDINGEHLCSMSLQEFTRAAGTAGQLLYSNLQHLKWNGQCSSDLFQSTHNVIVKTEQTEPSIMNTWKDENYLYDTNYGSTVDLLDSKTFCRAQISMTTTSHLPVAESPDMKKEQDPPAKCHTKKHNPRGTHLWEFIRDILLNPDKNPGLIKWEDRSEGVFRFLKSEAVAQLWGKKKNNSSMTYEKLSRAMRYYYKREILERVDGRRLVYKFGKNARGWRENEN
The procedure, abridged: as §1

The target in another assay is SPI1 (Homo sapiens, UniProt P17947 1-270). The procedure, abridged: as §1
The target in another assay is SPIB (Homo sapiens, UniProt Q01892 1-262). The essentials:
as §1

For the next assay, the target named is T6, ELK3 (Homo sapiens, UniProt P41970 1-407).
T6 sequence: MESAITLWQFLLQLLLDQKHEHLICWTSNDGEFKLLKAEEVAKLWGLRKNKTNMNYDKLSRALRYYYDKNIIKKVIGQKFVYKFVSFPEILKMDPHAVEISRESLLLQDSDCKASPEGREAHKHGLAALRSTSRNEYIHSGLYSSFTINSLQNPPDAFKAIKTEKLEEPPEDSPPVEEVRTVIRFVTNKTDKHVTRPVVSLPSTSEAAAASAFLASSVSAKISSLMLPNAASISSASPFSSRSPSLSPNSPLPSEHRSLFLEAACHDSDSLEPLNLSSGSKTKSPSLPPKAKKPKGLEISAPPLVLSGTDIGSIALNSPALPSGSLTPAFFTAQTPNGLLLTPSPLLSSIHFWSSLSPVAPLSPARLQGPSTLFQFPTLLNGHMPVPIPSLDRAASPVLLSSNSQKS
The essentials:
as §1

Chain of ELF1 (P32519 whole entry): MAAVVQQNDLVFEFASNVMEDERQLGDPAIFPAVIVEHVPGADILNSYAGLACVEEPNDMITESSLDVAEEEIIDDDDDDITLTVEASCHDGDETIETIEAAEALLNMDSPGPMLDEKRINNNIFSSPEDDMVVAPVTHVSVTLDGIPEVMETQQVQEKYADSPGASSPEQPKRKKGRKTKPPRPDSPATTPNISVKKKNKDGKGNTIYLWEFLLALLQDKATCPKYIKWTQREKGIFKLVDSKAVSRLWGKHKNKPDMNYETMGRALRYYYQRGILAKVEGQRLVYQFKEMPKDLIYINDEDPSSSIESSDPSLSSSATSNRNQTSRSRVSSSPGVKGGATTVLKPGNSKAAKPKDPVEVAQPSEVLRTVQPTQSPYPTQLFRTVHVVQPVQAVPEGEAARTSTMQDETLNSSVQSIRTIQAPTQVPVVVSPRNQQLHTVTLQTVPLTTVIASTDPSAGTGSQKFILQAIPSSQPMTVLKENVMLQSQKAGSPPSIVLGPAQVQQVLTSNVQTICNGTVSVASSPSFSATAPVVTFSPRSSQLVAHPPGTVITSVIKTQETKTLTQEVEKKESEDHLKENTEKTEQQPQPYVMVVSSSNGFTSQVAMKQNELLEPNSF
Chain of SPIB (Q01892 whole entry): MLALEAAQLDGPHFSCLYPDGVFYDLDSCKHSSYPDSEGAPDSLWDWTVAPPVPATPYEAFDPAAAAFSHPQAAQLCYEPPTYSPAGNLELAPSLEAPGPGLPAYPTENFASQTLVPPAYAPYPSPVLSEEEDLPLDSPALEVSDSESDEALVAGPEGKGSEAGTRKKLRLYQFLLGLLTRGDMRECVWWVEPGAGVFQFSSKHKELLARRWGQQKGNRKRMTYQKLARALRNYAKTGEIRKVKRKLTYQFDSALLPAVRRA

As for TTTGTT, the binding signal was 1.26 fold enrichment (6-mer frequency, TF over GST control) with FLI1; 1.29 fold enrichment (6-mer frequency, TF over GST control) in the assay with ELK1; 1.31 fold enrichment (6-mer frequency, TF over GST control) with GABPA; 1.28 fold enrichment (6-mer frequency, TF over GST control) in the assay with ERG; 1.29 fold enrichment (6-mer frequency, TF over GST control) with ELF1; 1.35 fold enrichment (6-mer frequency, TF over GST control) with EHF. The binding signal with SPI1 was 1.22 fold enrichment (6-mer frequency, TF over GST control); in the assay with SPIB, 1.17 fold enrichment (6-mer frequency, TF over GST control); in the assay with ELK3, 1.3 fold enrichment (6-mer frequency, TF over GST control).
On to ATGCGA, for which the binding signal with FLI1 is 1.18 fold enrichment (6-mer frequency, TF over GST control); with ELK1, 1.27 fold enrichment (6-mer frequency, TF over GST control); in the assay with GABPA, 1.24 fold enrichment (6-mer frequency, TF over GST control); with ERG, 1.21 fold enrichment (6-mer frequency, TF over GST control); with ELF1, 1.26 fold enrichment (6-mer frequency, TF over GST control); with EHF it was 1.23 fold enrichment (6-mer frequency, TF over GST control). Further, the binding signal with SPI1 was 1.19 fold enrichment (6-mer frequency, TF over GST control); in the assay with SPIB it was 1.12 fold enrichment (6-mer frequency, TF over GST control); with ELK3, 1.14 fold enrichment (6-mer frequency, TF over GST control).
Take TATCGA: the binding signal with FLI1 was 1.36 fold enrichment (6-mer frequency, TF over GST control); with ELK1 it was 1.28 fold enrichment (6-mer frequency, TF over GST control); with GABPA it was 1.32 fold enrichment (6-mer frequency, TF over GST control); with ERG it was 1.36 fold enrichment (6-mer frequency, TF over GST control); in the assay with ELF1, 1.36 fold enrichment (6-mer frequency, TF over GST control); with EHF, 1.35 fold enrichment (6-mer frequency, TF over GST control). Also, the binding signal with SPI1 is 1.34 fold enrichment (6-mer frequency, TF over GST control); in the assay with SPIB, 1.25 fold enrichment (6-mer frequency, TF over GST control); with ELK3 it was 1.34 fold enrichment (6-mer frequency, TF over GST control).
In the case of AATACA, the binding signal is 1.28 fold enrichment (6-mer frequency, TF over GST control) with FLI1; 1.3 fold enrichment (6-mer frequency, TF over GST control) in the assay with ELK1; 1.38 fold enrichment (6-mer frequency, TF over GST control) with GABPA; 1.33 fold enrichment (6-mer frequency, TF over GST control) with ERG; 1.35 fold enrichment (6-mer frequency, TF over GST control) with ELF1; 1.3 fold enrichment (6-mer frequency, TF over GST control) with EHF. For the same sequence, the binding signal with SPI1 was 1.28 fold enrichment (6-mer frequency, TF over GST control); with SPIB, 1.31 fold enrichment (6-mer frequency, TF over GST control); in the assay with ELK3, 1.27 fold enrichment (6-mer frequency, TF over GST control).
As to GTGCTT, the binding signal with FLI1 is 1.21 fold enrichment (6-mer frequency, TF over GST control); with ELK1 it was 1.36 fold enrichment (6-mer frequency, TF over GST control); with GABPA, 1.3 fold enrichment (6-mer frequency, TF over GST control); in the assay with ERG, 1.38 fold enrichment (6-mer frequency, TF over GST control); with ELF1, 1.2 fold enrichment (6-mer frequency, TF over GST control); in the assay with EHF, 1.24 fold enrichment (6-mer frequency, TF over GST control). The binding signal was 1.33 fold enrichment (6-mer frequency, TF over GST control) with SPI1; 1.24 fold enrichment (6-mer frequency, TF over GST control) in the assay with SPIB; 1.4 fold enrichment (6-mer frequency, TF over GST control) with ELK3.
For the sequence TGCTAT, the binding signal with FLI1 is 1.42 fold enrichment (6-mer frequency, TF over GST control); in the assay with ELK1, 1.36 fold enrichment (6-mer frequency, TF over GST control); with GABPA, 1.47 fold enrichment (6-mer frequency, TF over GST control); with ERG it was 1.41 fold enrichment (6-mer frequency, TF over GST control); in the assay with ELF1 it was 1.46 fold enrichment (6-mer frequency, TF over GST control); in the assay with EHF, 1.49 fold enrichment (6-mer frequency, TF over GST control). Further, the binding signal with SPI1 was 1.33 fold enrichment (6-mer frequency, TF over GST control); with SPIB, 1.47 fold enrichment (6-mer frequency, TF over GST control); with ELK3 it was 1.63 fold enrichment (6-mer frequency, TF over GST control).
Turning to ACATAT, the binding signal in the assay with FLI1 was 1.18 fold enrichment (6-mer frequency, TF over GST control); with ELK1 it was 1.25 fold enrichment (6-mer frequency, TF over GST control); with GABPA it was 1.3 fold enrichment (6-mer frequency, TF over GST control); with ERG, 1.25 fold enrichment (6-mer frequency, TF over GST control); with ELF1 it was 1.27 fold enrichment (6-mer frequency, TF over GST control); with EHF, 1.22 fold enrichment (6-mer frequency, TF over GST control). For the same sequence, the binding signal is 1.2 fold enrichment (6-mer frequency, TF over GST control) in the assay with SPI1; 1.2 fold enrichment (6-mer frequency, TF over GST control) in the assay with SPIB; 1.28 fold enrichment (6-mer frequency, TF over GST control) in the assay with ELK3.
For the sequence AGATTT, the binding signal with FLI1 was 1.12 fold enrichment (6-mer frequency, TF over GST control); with ELK1, 1.14 fold enrichment (6-mer frequency, TF over GST control); in the assay with GABPA, 1.08 fold enrichment (6-mer frequency, TF over GST control); in the assay with ERG it was 1.21 fold enrichment (6-mer frequency, TF over GST control); with ELF1, 1.11 fold enrichment (6-mer frequency, TF over GST control); with EHF it was 1.2 fold enrichment (6-mer frequency, TF over GST control). For the same sequence, the binding signal in the assay with SPI1 is 1.13 fold enrichment (6-mer frequency, TF over GST control); with SPIB it was 1.09 fold enrichment (6-mer frequency, TF over GST control); with ELK3, 1.01 fold enrichment (6-mer frequency, TF over GST control).
